Here are results for 45 compounds from PubChem BioAssay AID652025 (National Center for Advancing Translational Sciences (NCATS), 2013).

Several values for one entry are separate records, joined by “and”; a condition that tells them apart may be missing. Equal values may be shown once. The whole screen tested about 360,000 compounds, of which about 240 (0.067%) were called active. This excerpt belongs to a sample that is enriched for actives. Unmarked numbers belong to inactive results. Cut-off read from the data, not from the text of the source: active = activation above about 50%; inconclusive = mostly about 30% to 49%; inactive = weaker than that.

The test can be described thus: qHTS of IL-2 Activators. Note: 0% is about no effect. Particulars: IL-2 activation reporter assay, cell-based qHTS; stronger effect = higher value; in transgenic mouse T cells; stimulated with anti-CD3/CD4/CD28 beads. The source says:
The adaptive immune response against any infectious agent begins with the activation of an antigen specific T cell. This relatively rare and inert ("naive") T cell undergoes a massive proliferative expansion and differentiation process to generate sufficient number of potent pathogen-specific effector T cells. The effector T cells fight the infection by making cytokines and helping other cells to become fully armed as well. If any naive T cell has antigen receptors (TCRs) that can be activated by self peptides, then a variety of regulatory mechanisms kick in to prevent this cell from performing to its full potential. These processes collectively constitute the phenomenon of immunological tolerance and their failure leads to autoimmunity. One arm of tolerance involves generation of biochemical negative feedback downstream of the TCR (tuning). This is especially relevant to self antigens present in the body over long periods of time (chronic), which form the bulk of our proteome. The negative feedback serves to tune the TCR signaling, such that the ambient antigenic stimulation is nullified intracellularly. Unfortunately, this critical machinery serves as a target for chronic viral, bacterial and parasitic infections (as well as tumors), which can evade a robust immune response, simply by allowing T cells to tune down their signaling to pathogen or malignancy derived antigens. As such, disrupting the tuning in such cases would allow the tolerant T cell to function again and deliver a robust effector response.
If a therapeutic can restore responsiveness to the tuned down T cell, even for a short time, they could combat the pathogen without any additional immunization. To that end, we have developed a sensitive HTS T cell based assay based on IL-2. This assay will be screened against the Molecular Libraries Small Molecule Repository (MLSMR) to find small molecules that could elicit this response.
NIH Chemical Genomics Center [NCGC]
NIH Molecular Libraries Probe Centers Network [MLPCN]
Assay Submitter (PI): Ron Schwartz, NIAID
4 microL (750 cells/well) of unstimulated transgenic mouse T cells (columns 1-3,5-48) are dispensed into Aurora LoBase, black clear-bottom 1536-well assay plates; column 4 receives an identical concentration of transgenic memory T cells as a non-tolerant control. Compounds are then transferred via Kalypsys pin tool equipped with 1536-pin array (10 nL slotted pins, V&P Scientific, San Diego, CA). Following addition of compound and a 60 minute incubation, 1 microL of bead stimulation solution ((0.04 micron Fluospheres (Life technologies, CA) coated with 10ug/ml each anti-CD3 and anti-CD4 (clones 2C11 and GK1.5, BD Biosciences, CA) and mixed with 1ug/ml anti-CD28 (clone PV-1, BD biosciences, CA)). columns 2-48) is added to stimulate the IL-2 response pathway; media is instead added to column 1 as an unstimulated control, while PMA/ionomycin (Sigma Aldrich, MO) is added to column 3 as a control for IL-2 tolerance bypass. The plates are then incubated at 37 degrees C for 18 hours. EGFP and DsRed signal are then detected using an Acumen eX3 Explorer fluorescent plate cytometer. All cells are dispensed in cell media containing EHAA (Quality Biologicals, MD), RPMI (Quality Biologicals, MD), Glutamine (Life Technologies, CA), Penicillin/Streptomycin (Quality Biologicals, MD), 2-ME (Sigma Aldrich, MO) and 10% FBS (Gemini Bioproducts, CA) .
As for `O=C(NNC(=S)NC1CC2CCC1C2)c1ccc(Cl)cc1` (stereo not given), the activation was -0.932%.

`CN1CCN(c2ccc(CNS(=O)(=O)c3cccc(F)c3)cc2)CC1`: the activation was -0.358%.

As to `CO[C@@H]1CN(C)C(=O)c2cc(NC(=O)Nc3cc(F)ccc3F)ccc2OC[C@H](C)N(C(=O)c2ccccn2)C[C@@H]1C`, the activation is -0.0824%.

With `O=C(CS(=O)(=O)c1ccc(C(F)(F)F)cn1)NNC(=O)c1ccccc1`, the activation was 0.398%.

As to `C[C@]12C=CC(=O)C=C1CC[C@@H]1[C@@H]2C(=O)C[C@@]2(C)[C@H]1CC[C@]2(O)C(=O)CO`, the activation was 0.342% and -0.368%.

Regarding `CCN(CC)c1ccc(NC(=O)C2CCC(CNc3c(N4CCCC4)c(=O)c3=O)CC2)c(C)c1` (stereo not given), the activation is -0.247%.

Regarding `COc1ccc(C(=O)C2CCCN(C(=O)c3cc4nc(C)cc(C)n4n3)C2)cc1F` (stereo not given), the activation was -1.95%.

Regarding `CSc1nsc(SC)c1NC(=O)OC1CCCCC1`, the activation is -1.77%.

Turning to `CCOc1ccc(C(=O)NC(C(=O)NCc2ccccn2)C(C)C)cc1` (stereo not given), the activation is -4.42%.

In the case of `Cc1ccccc1OC(=O)Cn1c(C(F)(F)F)nc2ccccc21`, the activation is 0.516%.

With `COC(C[C@@H]1O[C@@H]1C(=O)[C@@H](C)OCc1ccccc1)OC`, the activation was 0.368%.

Turning to `CC1=C(C(=O)N2CCOCC2)CC(CC(=O)NCCN2CCOCC2)C(=O)N1CCC1=CCCCC1` (stereo not given), the activation was 2.16%.

Consider `COc1ccc2nc(Nc3nc(-c4cc5ccccc5oc4=O)cs3)sc2c1`, for which the activation was 57.4% (active).

For the compound `Cc1nc2ccc(S(=O)(=O)NCC(=O)NCCN3CCCCC3C)cc2s1` (stereo not given), the activation was 0.794%.

In the case of `C=CCN1C2CCCC1CC(NC(=S)Nc1cccc(OC)c1)C2` (stereo not given), the activation is -0.0533%.

Consider `Cc1cccc(NC(=S)N2CCCC(c3nc4ccccc4[nH]3)C2)c1` (stereo not given), for which the activation is -0.267%.

With `CC(=O)Nc1ccc(C(=O)Nc2cc(S(=O)(=O)N3CCOCC3)ccc2N2CCOCC2)cc1`, the activation was -2.32%.

For `CCOC(=O)N1CCN(C(c2ccnc3ccccc23)c2nnnn2-c2c(C)cccc2C)CC1` (stereo not given), the activation is -1.14%.

Turning to `COC(=O)C1=C(N)Oc2c(oc(CO)cc2=O)C1c1c(F)cccc1Cl` (stereo not given), the activation was 1.1%.

As for `COc1ccc(/C=C/CN2CCN(Cc3ccc(C)cc3)C(CCO)C2)cc1` (stereo not given), the activation is 0.996%.

With `Cc1ccccc1N1C(=O)C(Oc2ccc(Cl)cc2)C1CNCC1CCCO1` (stereo not given), the activation is 0.756%.

Consider `Cc1cnc(C(=O)N2CCCC(C(=O)c3ccc(C(F)(F)F)cc3)C2)cn1` (stereo not given), for which the activation was 0.823%.

For the compound `O=C1C[C@@H]2c3c(cccc3CN1Cc1ccccc1)C[C@@H](O)[C@H]2O`, the activation was 0.126%.

For the compound `CCn1nc(C)c(CN2CCN(Cc3ccc(OC)c(C)c3C)C(CCO)C2)c1C` (stereo not given), the activation was -3.09%.

Regarding `Cc1ccccc1-n1nnc2c(=O)oc3ccccc3c21`, the activation was -0.569%.

Regarding `C=CCOC(=O)N1CCC2CC1c1cc(-c3ccc(OC)cc3)ccc12` (stereo not given), the activation is -0.638%.

For `COc1cc(C(F)(F)F)nc2c(Br)c(C(C)(C)C)nn12`, the activation was -2.42%.

With `Cc1ccc(-c2c[n+](=O)c3c(n2[O-])CCC3)cc1`, the activation was 1.34%.

For `O=C(O)C1C2C=CC(C2)C1C(=O)N1CCN(CCO)CC1` (stereo not given), the activation is -0.292%.

Regarding `CCN(CC)C(=O)C1=C(C)N(Cc2ccc(F)cc2)C(=O)C(CC(=O)NCc2cccc3ccccc23)C1` (stereo not given), the activation was -1.55%.

In the case of `COc1cccc(C(=O)Nc2c3c(nn2-c2cccc(C)c2C)CS(=O)(=O)C3)c1OC`, the activation was -0.743%.

For the compound `CC1(C)O[C@@H]2[C@H](O1)[C@@H](COS(=O)(=O)O)O[C@H]2n1cnc2c(=O)[nH]cnc21`, the activation was -0.104%.

With `Cc1cc(C)n(CCNC(=O)CC2C(=O)NCCN2Cc2ccc(C)o2)n1` (stereo not given), the activation is -0.111%.

In the case of `Cn1cccc1Cc1nnc(SCC(=O)NCCc2ccccc2)n1-c1ccc(F)cc1`, the activation was -0.845%.

For `CSCC[C@H](NC(=O)N1CCn2c1nc1ccccc12)C(=O)NCc1ccc2c(c1)OCO2`, the activation was -1.15%.

`O=C(Oc1ccc(Br)cc1C(=S)N1CCOCC1)c1cccc([N+](=O)[O-])c1`: the activation is 0.801%.

As to `CCCC1NC(=O)NC(C)=C1C(=O)OCC` (stereo not given), the activation was -3.34%.

In the case of `CCCNC(=O)C1(C)CCN(Cc2csc(-c3ccc(Cl)cc3)n2)C1` (stereo not given), the activation is -0.168%.

Consider `O=C(C[n+]1ccc2c(c1)nnn2-c1ccccc1)c1ccc(Cl)cc1`, for which the activation was -1.14%.

As for `CCCN(CC1CC1)C(=O)COC(=O)c1ccc(C)cc1O`, the activation was -0.72%.

Consider `Cc1cc(C)cc(C(=O)NC(CC(N)=O)c2ccc(N3CCC(N4CCCCC4)CC3)c([N+](=O)[O-])c2)c1` (stereo not given), for which the activation is -0.417%.

Regarding `CCOC(=O)C1C(=O)OC2(CCCC2)C1C(=O)OCC` (stereo not given), the activation is -0.195%.

Turning to `COc1ccc(CCNC(=O)c2ccc(NC(=O)CC3SC(N4CCCCC4)=NC3=O)cc2)cc1OC` (stereo not given), the activation was 1.44%.

Turning to `O=C(CCN1C(=O)/C(=C/c2cccs2)SC1=S)NNC(=O)c1cccc(O)c1`, the activation is 133% (active).

For the compound `Cc1cc(NC(=O)c2cc(-c3cccs3)on2)nn1Cc1ccc(Cl)cc1`, the activation is 0.242%.
